# The supplement of paper PMC11417369
# ± gives the standard deviation of the averaged measurements. Whole data set: some 25,000 sequences, median “ln(normalized median fluorescence intensity)” near 8.6, cut for the highest 2% near 10. The sample as a whole holds a higher share of the highest values than the screen did.
# Tested on: PfAP2-EXP AP2 domain (GST-tagged)
# Assay: gcPBM binding intensity (ln(normalized median fluorescence intensity)); higher = stronger DNA binding
# In short: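 Binding intensity is defined as the maximum Masliner-normalised natural-log median intensity across replicate spots for either probe orientation. It was measured on an Agilent 4 × 180k array of primer-extended double-stranded 36-bp intergenic genomic probes and negative controls, to which GST-tagged P. falciparum DNA-binding domains made in E. coli were applied for 1 h in 1× PBS with 1% milk, 0.2 mg/ml BSA, 0.5% salmon testes DNA and 0.03% Triton X-100. Detection was by Alexa488 anti-GST antibody and scanning at 488 nm.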
row,Sequence,gcPBM binding intensity (ln)
1,ATATATATATATATATGTACATATTTTTGTTTGATG [XGTACX_site51],10.2 ± 0.81
2,AAAAAATGCGACATGTGTACACATATATATATATAT [XGTACX_site1679],10.4 ± 0.11
3,AAAAAAGATAATTATGCACACACACCCACCCACCCA [CACACA_site8825],9.57 ± 0.41
4,TTATTGTAAATATATGCATGTGCAAAATGAAAAAAA [TGCATGCA_site399],9.07 ± 0.18
5,AATGACAACCTTGTCACACATATATATATATATATA [CACACA_site5977],10.2 ± 0.4
6,AACACATACAGATATGCACACATTTTATTCCATTAT [CACACA_site5565],8.84 ± 0.34
7,TATTTAAGAATATGAAGTACATATATTATTTAAAAA [XGTACX_site7897],8.15 ± 0.29
8,ACAAAAGGGGAATACACACACATATATATATATATA [CACACA_site2215],10.2 ± 0.52
9,ATTTTTAATCATTTACAACCTAGTGATTATACAAAT [CACACA_negctrl_site1089],8.51 ± 0.35
10,TAAGTTTTGTTTTTTTGTACTCATTCATACTATCAT [XGTACX_site3638],8.87 ± 0.49
11,AACAAGAAAAAAAAAAAAAAAAAAAAAAAATATTTT [XGTACX_negctrl_site428],8.13 ± 0.3
12,ATAAATAAAACAAAATGTACAAATATTCATATATTC [XGTACX_site1307],8.49 ± 0.32
13,AATATATTTTTTCACTGTACTTTTATTATATATACA [XGTACX_site8312],8.97 ± 0.36
14,GTTTGGTGGTGTTTTGGTACGTACGGGGGTGTATGT [XGTACX_site1211],9.66 ± 0.2
15,TTTTTATTTATATGATACTTATATATATATATATAT [CACACA_negctrl_site462],10.2 ± 0.16
16,ATTTAGAAATATATTTGTACATATATATATATATAT [XGTACX_site7129],10.2 ± 0.35
17,CAATTAAAAAATAATACATGCATATAAATAGATATT [TGCATGCA_site427],8.71 ± 0.38
18,TTTTGTTGCTCTTTTTTTTTTTTTTTTAACTGTATG [CACACA_negctrl_site1072],8.57 ± 0.43
19,ATGAAGAAGTGTAAATGTACATTTTATGTAGAACAA [XGTACX_site6925],8.93 ± 0.48
20,CATACACAGAAACACACACACATATATACATATATA [CACACA_site1094],8.59 ± 0.56
21,TACAGATATTATTGCACACATATAAAATACCCCCAA [CACACA_site6014],9.53 ± 0.33
22,TATTGCCCGAAACACACACACATATATATATATATA [CACACA_site2491],10.3 ± 0.2
23,TATAATCATATATACACACACATATATATATATATA [CACACA_site2168],10.2 ± 0.43

row,Sequence,gcPBM binding intensity (ln)
1,ATATAATATATTTTCACACATATTTTATGATGATAA [CACACA_site5614],8.3 ± 0.42
2,TATATATATATATATTGTACATATATTATTATATAT [XGTACX_site7447],10.2 ± 0.57
3,ATATATTATATAAAGTGTACAAAAAAAATATATAAA [XGTACX_site8065],8.91 ± 0.41
4,ATTATTTATATTATGGTGCATAATTTTGGGTTTCTT,8.86 ± 0.26
5,TGTATATATAATAAAACACACATTTTTAATGTGCTC [CACACA_site1437],8.01 ± 0.3
6,TTATAAAAAAAAAAAAAAAATATATATATATATATA [XGTACX_negctrl_site592],10.3 ± 0.13
7,ATATATATATATATATGTACACATATATGTGTTTGT [XGTACX_site62],10.1 ± 0.26
8,AAAATGATGTTAATTACACACATCATCTCATAAACA [CACACA_site3017],8.28 ± 0.4
9,CACAGACACGGACACACACACACACCCACATATATA [CACACA_site4355],8.73 ± 0.41
10,ATTTTAAATTAAATTACACACTACGAATAATATATT [CACACA_site4016],8.43 ± 0.42
11,CTGAAATTAACAAAAGTGCATAAAAATAAAAAATAT [GTGCAC_site9652],8.99 ± 0.29
12,TCATATGTTAAATGATGTACATTTAATATAAATAAA [XGTACX_site900],8.38 ± 0.15
13,TATAAAAATAAAAAAAGTACACATAAAAATATATAT [XGTACX_site5189],8.77 ± 0.33
14,TTTAAAATTATAAGGATTAAAAAAAAAAAAAATAAA [CACACA_negctrl_site114],8.27 ± 0.45
15,AAGAAAAAAAAAAAAACACACATATATATATATATA [CACACA_site2027],10.2 ± 0.13
16,ATAAAAAAAAAAAATACACACATATATATATATATA [CACACA_site1709],10.1 ± 0.26
17,GAAGGAATATACAATTGTACTTGGCAAAAAAAAAAA [XGTACX_site1884],8.74 ± 0.67
18,AAAAAAAAAAAAAATACACACACATATATATATATA [CACACA_site8698],10.1 ± 0.26
19,ATATTAGATTAATTTACACACAGAAAATGAGATTTT [CACACA_site541],8.21 ± 0.36
20,AGTTTAATTTTGTATACACACATTTGAATTATTAAT [CACACA_site7625],8.77 ± 0.5
21,AACAGATAATATAAAAAAAAAAAAAAAAATAATTAA [GTGCAC_negctrl_site69],8.07 ± 0.53
22,AATGTTTTTGTGAGATGTATAAATTTTATTTTATTT [XGTACX_negctrl_site413],8.38 ± 0.38
23,TAAAAAATTAATAAAGTGCATAAATATTACAATATT,8.32 ± 0.18

row,Sequence,gcPBM binding intensity (ln)
1,GTTATAAATGCATATACACACATACGTACATACATA [CACACA_site7655],8.79 ± 0.23
2,GTCATATATAATTGTTGTACATTTTTATAATTATGT [XGTACX_site8091],8.86 ± 0.36
3,ACCTGTAAAAATGTTTATATATATATATATATATAT [CACACA_negctrl_site1500],10.3 ± 0.37
4,AATAAATATAAATACACACCCATATAAATATAAATA [CACACA_site7264],8.64 ± 0.51
5,CCACTGTATGAATGCACACATTCATAGAATTGCTAT [CACACA_site2676],8.79 ± 0.28
6,ATTCGTCACATTTTTTGATATATATATATATATATA [CACACA_negctrl_site1785],10.4 ± 0.4
7,GGAATATTAAAAAAATGTACAAAAAATAATATCCAT [XGTACX_site2596],8.97 ± 0.36
8,AGCCTCGGGGTCATATATATATATATATATATATAT [CACACA_negctrl_site512],10.2 ± 0.53
9,TTAATATTAATTATATGTACATATAATATATATATA [XGTACX_site1757],9.18 ± 0.13
10,AAAATAAAAATAACAACACACATATACTATAATATT [CACACA_site2769],8.7 ± 0.46
11,AAGAATATAATCTTCACACATATATATATATATATA [CACACA_site5927],10.2 ± 0.33
12,AGGATATGCAGACACACACACATATATATATATATA [CACACA_site2201],10.3 ± 0.41
13,TTATTTTATCACACATGTACATATGTTAATTTTTTT [XGTACX_site5598],8.84 ± 0.33
14,AAAAAAAAAATATATATATATATATATATATATATA [GTGCAC_negctrl_site467],9.95 ± 0.53
15,CAAGAAAAGAAACACACACACATATATATATATATA [CACACA_site3881],10.1 ± 0.26
16,CATTTATATATATACACACACACAAAAAAAAAAAAA [CACACA_site2645],8.44 ± 0.49
17,TATATATATAAATACACACACACAAAAAAAAAAAAA [CACACA_site4930],8.6 ± 0.34
18,ATATATATTATATATTGTACATATTATATTCATTAT [XGTACX_site1766],8.57 ± 0.3
19,TTTTTAATAATCTCTCAAAATGTTCTTATATTTTAC [CACACA_negctrl_site1691],8.11 ± 0.26
20,AAAAAACAAAAACACACACACACATATATATATATA [CACACA_site3654],9.94 ± 0.36
21,TTATTATATTAAAATTGTACTTGCTTTCAATATGAT [XGTACX_site5305],8.23 ± 0.35
22,ATTTTATTTTTTGAGTGTACTAGTTCAACAACTCCG [XGTACX_site8600],8.72 ± 0.52
23,ATTATGTGCCAATACACACACACATATATATATATA [CACACA_site468],9.91 ± 0.44

row,Sequence,gcPBM binding intensity (ln)
1,TTTTTCAGAAAAGAAACACACATATAAATATTTATA [CACACA_site7170],8.47 ± 0.46
2,CATAAAATTGTGAAGTGTACATATTTTTAAATATAA [XGTACX_site8986],8.63 ± 0.28
3,GCAAATATGTTGATATGTACATATATATATATATAT [XGTACX_site445],10.2 ± 0.45
4,AAAAAAGAAAAAAAGTGTACAATATTTATTACATAT [XGTACX_site2277],8.08 ± 0.028
5,TTATATTTTTACAAGAGTACATATATATATATATAT [XGTACX_site5383],10.2 ± 0.31
6,TAATATTATATTATATGTACATAACAAATTATATTT [XGTACX_site4296],8.6 ± 0.21
7,ACATATTAAAATATATGTACATAAAATATGAAAAAA [XGTACX_site5869],8.82 ± 0.3
8,CACAAATATACAAATACACACAAATATACAAATACA [CACACA_site2385],8.7 ± 0.41
9,TATATATATATATATACATGCATACATATACATACA [TGCATGCA_site897],10.2 ± 0.5
10,TTTATTTTGACAGATTGTACACTTTATACATGTTTT [XGTACX_site2356],8.8 ± 0.44
11,ATATATAATTAATTTTGTACACATAAAAAAAAAAAT [XGTACX_site6647],8.59 ± 0.42
12,TTTTTTTTTTTGGTTACACACATTTGTATATTCTCA [CACACA_site134],8.69 ± 0.49
13,TGTAATAAATAGTACACACACACATATATATATATT [CACACA_site1388],8.73 ± 0.38
14,TCTTACGGATTCATTGTGCACATATATATATATATA [GTGCAC_site9896],10.2 ± 0.45
15,ATATCTTAAATTATTTGTACATATATATATATATAT [XGTACX_site8034],10.3 ± 0.27
16,TTTTTTTTGTAGAATTGTACTTATAAAATATATATA [XGTACX_site2116],8.19 ± 0.34
17,ATCTTTCCTATTTGTAGTACAAAAAAAAAAAAAAAA [XGTACX_site5485],8.44 ± 0.18
18,TTTATTAATTTATAGTGTACATATTAATAATATATT [XGTACX_site7949],8.35 ± 0.2
19,AATATAAAAAGGCACACACACAAAAAAAAAAAAAAA [CACACA_site896],8.26 ± 0.49
20,TATAAAATATAATTAGCACACATATATAAAATATAT [CACACA_site9355],8.21 ± 0.34
21,AAAATATATAAACGCACATATATTTATGTATATATA [CACACA_negctrl_site163],8.64 ± 0.49
22,ATACTTTTAAATTGATGTACTTTATTTATAAGGTGA [XGTACX_site6746],8.38 ± 0.38
